Activity calls are given as the source filed them.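 Rule for the calls, unless noted: active = fluorescence slope higher than the sample average by over 3 SD (cut at about -0.22 in these data, passing the limit was not always enough); inactive = the rest.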

Data on 14 compounds can be found in PubChem BioAssay.

A short description of experiment [1]: inhibitors of TNFa-induced NFkB p65 translocation, primary screen, imaging, HUVEC, MLSMR starter and 10KST1 sets (AID 438;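 active = inhibition above 20% together with a positive visual image hit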;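 note: compound added about 3h40 before a 20 min TNFalpha stimulation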;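 for inhibition: signal is the nuclear over cytoplasmic p65 intensity ratio per well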). The note with it: HUVEC TNFa-induced p65 nuclear translocation; cell count: measured here: nuclei count (cytotoxicity indicator), at 2.08 µM; inhibition: at 2 µM, stronger effect = higher value, 0% TNFa-plus-vehicle, 100% no-TNFa wells.
Experiment [2] is described as follows: inhibitors of mutant huntingtin aggregation, primary screen, imaging, exon1htt(103Q)mCFP cells, high-content imaging (AID 483;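 active = visual image review flags a hit and inhibition of aggregation exceeds 20%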;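 note: compound exposure lasted 3 days before fixation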;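 for nuclei count: percent of the per-plate median nuclei count of sample wells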). The note with it: exon1htt(103Q)mCFP cell line, aggregate imaging, at 2 µM; inhibition of aggregation: stronger effect = higher value; nuclei count: measured here: cell count, toxicity.
Experiment [3] can be described thus: inhibitors of E-selectin induction by TNFa, primary screen, imaging, HUVEC, immunofluorescence, MLSMR starter and 10KST1 sets (AID 487;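 active = visually confirmed hit in the image check and inhibition above 20%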;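 for inhibition: signal is fraction of cell area covered by stained E-selectin grains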;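 for nuclei count: 100% = median nuclei count of all wells on the same plate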). The note with it: HUVEC TNFalpha-induced E-selectin immunofluorescence imaging, at 2 µM; inhibition: stronger effect = higher value; nuclei count: measured here: cell number, toxicity.
Experiment [4] has as its target Voltage-gated potassium channel subunit beta-2 (Rattus norvegicus) (UniProt P62483). The experiment is described as follows: KvBeta enzyme negative modulators, primary screen, biochemical, NADPH fluorescence (AID 622).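 Note: slope of raw intensity against log time taken from 70 to 1610 s.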 The note with it: recombinant KvBeta, 4-cyanobenzaldehyde reduction, at 10 µM, stronger effect = higher value.
Experiment [5] shares this target. Put plainly: KvBeta positive modulators, primary screen, biochemical, NADPH fluorescence (AID 623;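 active = NADPH fluorescence slope more negative than the mean of all samples by about 3 SD, 99.7% confidence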;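 note: fluorescence intensity change per second fitted from 20 to 320 s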). The note with it: Recombinant KvBeta, NADPH fluorescence decrease slope, 10 min; at 10 µM; stronger effect = lower value.
In experiment [6] the target is Alpha-2C adrenergic receptor (Homo sapiens) (UniProt P18825). The experiment is described as follows: modulators of alpha2C/GIRK thallium flux, primary screen, cell-based, HEK293 alpha2C/GIRK1/2 (AID 624;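 active = fluorescence slope after compound addition differing from the mean of all screened samples at 99.7% confidence, in either direction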;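 note: slope of fluorescence ratio to pre-addition baseline per second over 15 to 24 s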). The note with it: thallium flux BTC fluorescence, at 10 µM, actives lie on both sides.
Chain of Alpha-2C adrenergic receptor (Homo sapiens) (P18825 whole entry, looked up): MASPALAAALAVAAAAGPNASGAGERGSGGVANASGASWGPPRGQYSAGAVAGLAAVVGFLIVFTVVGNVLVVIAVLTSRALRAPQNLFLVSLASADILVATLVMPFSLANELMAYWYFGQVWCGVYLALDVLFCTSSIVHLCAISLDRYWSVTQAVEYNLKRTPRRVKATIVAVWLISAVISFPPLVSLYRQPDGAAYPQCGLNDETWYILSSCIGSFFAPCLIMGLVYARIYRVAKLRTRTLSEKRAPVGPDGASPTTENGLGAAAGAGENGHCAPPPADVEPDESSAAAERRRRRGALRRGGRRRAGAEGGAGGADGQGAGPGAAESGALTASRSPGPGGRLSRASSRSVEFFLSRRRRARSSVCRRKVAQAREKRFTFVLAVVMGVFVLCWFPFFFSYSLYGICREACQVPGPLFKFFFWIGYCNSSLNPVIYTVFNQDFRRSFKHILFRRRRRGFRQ
Experiment [7] is described as follows: inhibitors of Sendai virus-induced IRF3 signaling, primary screen, TLR/RLR signaling modifier project, cell-based, Sendai virus stimulus, luciferase, 10K MLSCN set (AID 602276;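 active = inhibition at or above 50% at 10 µM; inactive = inhibition below 50%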;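 note: firefly luciferase from ISG56 promoter only with Renilla not read in this screen; 0% = Sendai virus plus DMSO and 100% = medium plus DMSO without virus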). The note with it: HEK293 RL24 IRF3 luciferase reporter, at 10 µM, stronger effect = higher value.
Experiment [8] is described as follows: inhibitors of poly I:C-induced TLR3 signaling, primary screen, cell-based, poly I:C stimulus, luciferase, 10K MLSCN set (AID 602277;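 active = inhibition of the reporter signal at or above 50%; inactive = inhibition below 50%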). The note with it: HEK293-TLR3 RL24 IRF3 luciferase reporter, at 10 µM, stronger effect = higher value.

Chain of Voltage-gated potassium channel subunit beta-2 (Rattus norvegicus) (P62483 whole entry, looked up): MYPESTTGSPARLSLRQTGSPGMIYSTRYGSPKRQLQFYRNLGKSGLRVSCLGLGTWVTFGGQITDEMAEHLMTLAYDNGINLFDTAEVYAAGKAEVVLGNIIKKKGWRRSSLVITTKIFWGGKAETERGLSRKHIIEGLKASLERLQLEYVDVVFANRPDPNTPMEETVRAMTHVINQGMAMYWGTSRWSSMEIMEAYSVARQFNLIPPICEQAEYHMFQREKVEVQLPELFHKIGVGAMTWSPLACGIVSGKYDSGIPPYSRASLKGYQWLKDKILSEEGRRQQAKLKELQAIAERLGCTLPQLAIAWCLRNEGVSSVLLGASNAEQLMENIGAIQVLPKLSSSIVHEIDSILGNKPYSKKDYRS

On to `CCOC(=O)C1CCN(C(=O)COc2ccc(Cl)cc2Cl)CC1`, for which, in experiment [1], the cell count was 705. The inhibition in experiment [1] was -5.1% (inactive); in experiment [3] it was 4.3% (inactive); in experiment [7], 3.61% (inactive); in experiment [8], 14.2% (inactive). Further, in experiment [2], the inhibition of aggregation was 8% (inactive). Besides, the nuclei count turned out to be 103% in experiment [2] and 104% in experiment [3]. Also, in experiment [4], the fluorescence slope is -0.613 (inactive). Besides, the NADPH fluorescence slope in experiment [5] is -1.6e-05 (inactive). In experiment [6], the slope was 0.00593 (inactive).
For `CCOP(=O)(c1ccc(N(C)C)cc1)C(O)c1ccccc1OC` (centres undefined), the cell count in experiment [1] was 728. The inhibition in experiment [1] is -5.5% (inactive); in experiment [3], -31.9% (inactive); in experiment [7] it was 1.78% (inactive); in experiment [8] it was 10.6% (inactive). Further, in experiment [2], the inhibition of aggregation was -2.8% (inactive). Further, the nuclei count in experiment [2] stood at 113%; in experiment [3] it was 116%. The fluorescence slope in experiment [4] was -0.387 (inactive). In addition, the NADPH fluorescence slope in experiment [5] is 4.7e-05 (inactive). Besides, the slope in experiment [6] is 0.00598 (inactive).
On to `CCN(CC)CCOc1cccc(C(C)C)c1`, for which the cell count in experiment [1] came out at 657. Further, the inhibition in experiment [1] was -5.3% (inactive); in experiment [3] it was 1.1% (inactive); in experiment [7], 6.62% (inactive); in experiment [8] it was 13.5% (inactive). In experiment [2], the inhibition of aggregation is -2.7% (inactive). For the same compound, the nuclei count came to 104% in experiment [2] and 76.3% in experiment [3]. Further, in experiment [4], the fluorescence slope is -0.393 (inactive). For the same compound, in experiment [5], the NADPH fluorescence slope is -7.6e-05 (inactive). In addition, the slope in experiment [6] was 0.00629 (inactive).
As for `O=C(NCC(=O)N(Cc1cccs1)C(C(=O)NC1CCCC1)c1ccncc1)c1ccco1` (centres undefined), the cell count in experiment [1] came out at 478. Further, the inhibition in experiment [1] is -2.9% (inactive); in experiment [3], -26.6% (inactive); in experiment [7], 13.3% (inactive); in experiment [8] it was 16.2% (inactive). Further, the inhibition of aggregation in experiment [2] is -19.3% (inactive). Moreover, the nuclei count in experiment [2] was 107%; in experiment [3], 114%. In experiment [4], the fluorescence slope was -0.25 (inactive). In addition, the NADPH fluorescence slope in experiment [5] was -2e-05 (inactive). For the same compound, in experiment [6], the slope is 0.00557 (inactive).
With `O=C(c1ccc(Cl)c(F)c1F)N1CCCC1`, the cell count in experiment [1] was 384. The inhibition in experiment [1] is 4.4% (inactive); in experiment [3], -29.8% (inactive); in experiment [7], -9.75% (inactive); in experiment [8] it was 11.3% (inactive). Moreover, the inhibition of aggregation in experiment [2] is -11.4% (inactive). Further, the nuclei count is 112% in experiment [2] and 70.2% in experiment [3]. The fluorescence slope in experiment [4] was -0.276 (inactive). Besides, the NADPH fluorescence slope in experiment [5] was 1.2e-05 (inactive). Further, the slope in experiment [6] was 0.00949 (inactive).
In the case of `O=C(Cn1nc(Cc2cccnc2)c2ccccc2c1=O)NCC1CCCO1` (centres undefined), the cell count in experiment [1] amounted to 461. In addition, the inhibition in experiment [1] was 6.1% (inactive); in experiment [3], -96.1% (inactive); in experiment [7], 11.5% (inactive); in experiment [8], 29.9% (inactive). The inhibition of aggregation in experiment [2] is 12.1% (inactive). The nuclei count in experiment [2] amounted to 69.2%; in experiment [3], 115%. The fluorescence slope in experiment [4] is -0.553 (inactive). Further, in experiment [5], the NADPH fluorescence slope was -2.6e-06 (inactive). Moreover, the slope in experiment [6] is 0.00713 (inactive).
As for `O=C(NC1CC1)c1ccc(S(=O)(=O)NCC2CCCCC2)cc1`, the cell count in experiment [1] is 535. For the same compound, the inhibition in experiment [1] is -8% (inactive); in experiment [3], -58.9% (inactive); in experiment [7], 3.23% (inactive); in experiment [8], 5.07% (inactive). For the same compound, in experiment [2], the inhibition of aggregation is 18.7% (inactive). The results for the nuclei count in experiment [2] and in experiment [3] were 102% and 112%, respectively. Moreover, the fluorescence slope in experiment [4] is -0.508 (inactive). Moreover, the NADPH fluorescence slope in experiment [5] is 2.4e-05 (inactive). Further, the slope in experiment [6] is 0.00635 (inactive).
As for `Cn1c(C(=O)NCCN2CCN(c3ccccc3F)CC2)cc2c(=O)n(C)c3ccccc3c21`, the cell count in experiment [1] stood at 1100. Also, the inhibition in experiment [1] was 11% (inactive); in experiment [3] it was -30.2% (inactive); in experiment [7] it was 4.48% (inactive); in experiment [8], 16% (inactive). The inhibition of aggregation in experiment [2] is 12.6% (inactive). For the same compound, the results for the nuclei count in experiment [2] and in experiment [3] were 119% and 112%, respectively. Also, the fluorescence slope in experiment [4] was -0.571 (inactive). In addition, the NADPH fluorescence slope in experiment [5] is -2.1e-05 (inactive). The slope in experiment [6] is 0.00598 (inactive).
With `NC(=O)c1sc2nc3c(c(-c4ccco4)c2c1N)CCC3`, the cell count in experiment [1] was 365. Moreover, the inhibition is 5.8% (inactive) in experiment [1], -32.2% (inactive) in experiment [3], 16.4% (inactive) in experiment [7] and -2.19% (inactive) in experiment [8]. The inhibition of aggregation in experiment [2] is 1.6% (inactive). Also, the nuclei count is 87.8% in experiment [2] and 121% in experiment [3]. Also, the fluorescence slope in experiment [4] is -0.366 (inactive). The NADPH fluorescence slope in experiment [5] was -6.5e-05 (inactive). Further, the slope in experiment [6] is 0.00352 (inactive).
As for `CSc1nc2ccccc2c(=O)n1N`, in experiment [1], the cell count amounted to 618. The inhibition is 7.8% (inactive) in experiment [1], 28.4% (inactive) in experiment [3], 13% (inactive) in experiment [7] and 19% (inactive) in experiment [8]. Also, the inhibition of aggregation in experiment [2] is 12.4% (inactive). Besides, the nuclei count worked out at 90.5% in experiment [2] and 84.2% in experiment [3]. In experiment [4], the fluorescence slope is -0.404 (inactive). In experiment [5], the NADPH fluorescence slope is -1.3e-05 (inactive). Further, the slope in experiment [6] was 0.00832 (inactive).
For the compound `COc1cccc(C(=O)Nc2ncc3c(n2)CC(C)CC3=O)c1` (centres undefined), in experiment [1], the cell count is 390. Besides, the inhibition in experiment [1] was 2.5% (inactive); in experiment [3] it was -0.5% (inactive); in experiment [7], -6.66% (inactive); in experiment [8], -7.05% (inactive). In experiment [2], the inhibition of aggregation is 3% (inactive). Moreover, the values for the nuclei count in experiment [2] and in experiment [3] were 95.8% and 88.1%, respectively. Besides, the fluorescence slope in experiment [4] is -0.592 (inactive). In addition, the NADPH fluorescence slope in experiment [5] is -5.1e-05 (inactive). Also, the slope in experiment [6] is 0.00534 (inactive).
With `CCCCP(=O)(CCCC)Cc1ccccc1O`, the cell count in experiment [1] came to 363. Further, the inhibition in experiment [1] was -1.6% (inactive); in experiment [3], -39.4% (inactive); in experiment [7], -4.65% (inactive); in experiment [8] it was 9.82% (inactive). Further, the inhibition of aggregation in experiment [2] was 0.1% (inactive). Further, the nuclei count is 91.9% in experiment [2] and 97.4% in experiment [3]. In addition, the fluorescence slope in experiment [4] was -0.474 (inactive). In experiment [5], the NADPH fluorescence slope is -0.000131 (inactive). For the same compound, the slope in experiment [6] was 0.00605 (inactive).
For `Cc1cccc(NC(=O)C2CCCN(C(=O)Nc3ccccc3)C2)c1C` (centres undefined), the cell count in experiment [1] worked out at 599. In addition, the inhibition was -28.6% (inactive) in experiment [1], -9.2% (inactive) in experiment [3], 4% (inactive) in experiment [7] and -12% (inactive) in experiment [8]. For the same compound, the inhibition of aggregation in experiment [2] is -9.1% (inactive). Further, the nuclei count in experiment [2] stood at 87.8%; in experiment [3], 85.7%. The fluorescence slope in experiment [4] was -0.573 (inactive). Further, the NADPH fluorescence slope in experiment [5] was 4.6e-05 (inactive). In addition, in experiment [6], the slope was 0.00746 (inactive).
Regarding `O=C(NC1CCCCC1)C1CCCN1C(=O)NCc1ccccc1` (centres undefined), in experiment [1], the cell count was determined as 317. For the same compound, the inhibition in experiment [1] was 3.4% (inactive); in experiment [3] it was -33.5% (inactive); in experiment [7], 5.02% (inactive); in experiment [8], 10.2% (inactive). The inhibition of aggregation in experiment [2] was 7.5% (inactive). Moreover, the nuclei count in experiment [2] was determined as 106%; in experiment [3], 120%. The fluorescence slope in experiment [4] was -0.43 (inactive). Further, the NADPH fluorescence slope in experiment [5] is -5.2e-05 (inactive). In addition, the slope in experiment [6] is 0.00543 (inactive).
